# Compound activity: PubChem, National Center for Advancing Translational Sciences (NCATS)
# HPGD inh: HPGD (human) dehydrogenase inhibition | purified HPGD, NADH fluorescence kinetic, PGE2 substrate | 4.3% of 150,000 active | AID 894 | P15428 | Potency, µM, usual class: inhibitors; active means well fitted inhibition curve with a large enough effect, not every such curve was filed as active; inconclusive means small, poorly fitted or top-dose-only effect, or another doubt; inactive means no such curve, though single readings can be large or run the other way
#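 NADH formation kinetics: reaction with 30 uM PGE2 and 1 mM NAD+ (final), 20 nM enzyme, Tris-HCl pH 8 with Tween 20, after 15 min compound preincubation at room temperature. Fluorescence change, last versus first of five reads.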
# ALDH1A1 inh: ALDH1A1 (human) enzyme inhibition; P00352; Purified ALDH1A1, NADH fluorescence, propionaldehyde substrate; Potency, µM (highest dose often 75.3 µM), hits mostly inhibitors; 7.3% of 220,000 active; active means well fitted inhibition curve with a large enough effect, not every such curve was filed as active; inconclusive means small, poorly fitted or top-dose-only effect, or another doubt; inactive means no such curve, though single readings can be large or run the other way
# Target sequence (P00352 whole entry, looked up): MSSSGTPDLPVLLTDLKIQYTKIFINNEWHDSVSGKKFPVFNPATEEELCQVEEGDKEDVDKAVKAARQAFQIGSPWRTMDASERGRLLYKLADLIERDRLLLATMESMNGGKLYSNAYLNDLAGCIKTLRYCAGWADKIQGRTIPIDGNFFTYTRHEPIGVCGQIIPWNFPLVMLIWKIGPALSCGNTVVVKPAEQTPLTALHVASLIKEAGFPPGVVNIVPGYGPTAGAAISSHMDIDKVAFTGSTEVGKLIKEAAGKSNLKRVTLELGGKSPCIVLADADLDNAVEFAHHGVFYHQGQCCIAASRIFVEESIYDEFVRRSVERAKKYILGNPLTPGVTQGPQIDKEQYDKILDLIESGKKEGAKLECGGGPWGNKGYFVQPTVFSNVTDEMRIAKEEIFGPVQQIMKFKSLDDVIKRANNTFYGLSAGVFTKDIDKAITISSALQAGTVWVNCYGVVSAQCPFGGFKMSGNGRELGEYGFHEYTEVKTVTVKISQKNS
# IMPase Li cell: cell-permeable IMPase inhibitors with lithium potentiation | CHO-M1 cells, IP1 TR-FRET (IP-One), carbachol + lithium | Potency, µM (titrated, usually from 59.4 µM), hits mostly inhibitors | 0.35% of 210,000 active | AID 1457;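 further: IP1 builds up when IMPase is blocked and the TR-FRET signal falls; nearly all actives have a fitted effect of over 50% in size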
#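 Concentration–response in CHO-M1 cells, lithium-potentiated; 30 min at 37C. IP1 detected by competitive TR-FRET after 10 min lysis at RT. Hill-fitted AC50.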
# PNC inhibitor: perinucleolar compartment assembly inhibition; AID 2417; PC3M PTB-GFP, PNC prevalence imaging, 16 h; active compounds read low; 3.1% of 140,000 active; activity change (PNC), negative = inhibition, % at 10 µM;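 active means readout at or below -70, meaning at least 70% loss of cells showing the perinucleolar compartment, a nuclear body marking cancer cells; inconclusive means readout between -30 and a set limit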
#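 PC3M cells stably expressing PTB-GFP, 750–1000 cells/well, treated 16 h at 37 °C with compound (23 nl of library stock), in duplicate. After paraformaldehyde fixation and Hoechst stain, imaged at 20x; PNC prevalence scored by image analysis.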
# IMPase cell inh: membrane-permeable compound that blocks inositol monophosphatase; P97697; CHO-M1 cells, IP1 accumulation, HTRF TR-FRET ratio; inhibition (IP1 accumulation), % at 46.1 µM; 120,000 tested, under 10 active; AID 901; active means well fitted curve in the direction sought with a large enough effect in the signal ratio, not every such curve was filed as active; inconclusive means small, poorly fitted or top-dose-only effect, or a change in a side signal; inactive means no such curve, though single readings can be large or run the other way; the % refers to the signal ratio;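 further: cells stimulated with carbachol in lithium chloride buffer; higher means more IMPase inhibition seen as more IP1 and lower FRET ratio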
#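 Measured: the HTRF emission ratio (665/620 nm) plus the 620 nm donor channel, each fitted to the Hill equation to give AC50. Cells were CHO-M1 given compounds up to 46 uM and a 30 min carbachol stimulation at 37C.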
# NPSR antag: blocks cAMP signaling of the human neuropeptide S receptor. Q6W5P4. CHO-NPSR cells, cAMP TR-FRET, antagonist mode. Potency, µM (series often up to 38.3 µM), usual class: inhibitors. 1% of 220,000 active; further: nearly all actives have a fitted effect of over 50% in size
# Hits are given with their value; n = inactive; u = inconclusive; x = no result given; [ ] = another dose, or the depositor's remark. Sampled rows, rich in hits. Any-hit rate of the full collection: about 11%. Unless noted, the call rests on the fitted dose curve; in most records, active means well fitted curve in the direction sought with a large enough effect; inconclusive means small, poorly fitted or top-dose-only effect, or another doubt; inactive means no such curve, though single readings can be large; an effect the other way counts as inactive or inconclusive.
SMILES,HPGD inh,ALDH1A1 inh,IMPase Li cell,PNC inhibitor,IMPase cell inh,NPSR antag
CC1=CC2=NC(=O)/C(=C\c3ccc(-c4cccc(Cl)c4)o3)C(=N)N2O1,n,u,n,n,x,n
NNC(=O)c1sccc1OCc1ccc(F)cc1,x,10µM,n,x,x,n
Cc1cc(O)ccc1Nc1nc2ccccc2nc1Nc1ccc(O)cc1C,n,22µM,n,n,n,n
COc1ccc(C(C)=O)cc1CSc1nc(C)cc(C)n1,x,u,n,x,x,n
Cc1cc(C(=O)Nc2ccccc2C(F)(F)F)no1,n,n,n,n,n,n
Cc1ccc(S(=O)(=O)NC(=S)NC2CCCCC2)cc1,x,35µM,n,x,x,n
CCOC(=O)N1CCN(C(=O)C2CCN(S(=O)(=O)c3cc(OC)ccc3OC)CC2)CC1,x,n,n,x,x,n
C=CCNc1sc(C(=O)c2cccs2)c(N)c1C#N,n,u,u,-118.9,n,n
CCOC(=O)c1ccc(S(=O)(=O)NCC(c2ccc(N(C)C)cc2)c2c[nH]c3ccccc23)cc1 (centres undefined),n,n,n,n,x,n
COc1cccc(C(=O)NC(=S)Nc2ccc3c4c(cccc24)CC3)c1,n,14.1µM,n,n,n,n
O=C(Nc1ccc(NC(=O)c2ccco2)nc1)c1ccccn1,n,14µM,u,n,u,n
CC(C)C(=O)N1CCN(c2ccc(NC(=O)c3cccs3)cc2)CC1,n,n,n,-100.0,n,u
CCn1cc(Br)c(C(=O)Nc2ccc(Cl)cc2Cl)n1,n,n,n,-113,n,n
CCN1C(=O)CC(NNC(=O)c2ccc(Cl)cc2)C1=O (centres undefined),n,n,n,n,n,n
O=C(N/N=C(/CC(=O)c1cccs1)C(F)(F)F)c1ccc(O)cc1,n,n,n,n,x,n
O=C(Nc1ccc(S(=O)(=O)NCCc2ccccc2)cc1)c1ccc(Br)o1,n,n,n,n,n,u
CC(C)N(C(=O)CSc1nc2ccccc2c(=O)[nH]1)C(C)C,x,n,n,x,x,n
Cc1ccsc1/C=N/n1c(-c2ccncc2)n[nH]c1=S,28µM,n,n,n,x,n
Cc1nn(-c2ccccc2)c(C)c1/C=C/C(=O)OCC(=O)Nc1ncc(C(F)(F)F)cc1Cl,u,u,n,-113.4,x,n
Cc1cc(C)c(-c2cc([C@H](C)O/N=C\[C@@H](C)[C@H](OCc3ccccc3)C(C)C)on2)c(C)c1,x,n[13.5 µM],x,x,x,x
Cn1ccc(-c2ccccc2)n1,x,n,n,x,x,n
c1ccc(CC2CCN(C3=Nc4cccc5cccc3c45)CC2)cc1,n,14µM,n,n,n,10µM
CC(C)CCN1CCN(Cc2ccoc2)CC1CCO (centres undefined),x,x,x,x,x,n
COc1ccc(C(C)=O)c(O)c1,18µM,u,n,x,x,x
COc1cc(/C=C/C(=O)c2ccc(O)cc2)ccc1OCC#N,n,u,n,n,x,n
SMILES,HPGD inh,ALDH1A1 inh,IMPase Li cell,PNC inhibitor,IMPase cell inh,NPSR antag
CN(CCOc1ccccc1)CC(=O)Nc1ccc(S(=O)(=O)N2CCCC2)cc1,x,12.6µM,x,x,x,n
Cn1cccc1C(=O)NC(=O)COC(=O)c1ccccc1O,u,u,n,n,n,n
Cc1c(Cl)cccc1NC(=S)NCCC(c1ccccc1)c1ccccc1,n,u,n,u,x,n
Cc1noc2c1C(c1ccc(N(C)C)cc1)C1=C(CC(C)(C)CC1=O)N2 (centres undefined),n,22.4µM,n,n,n,n
COc1ccc(OC)c(NC(=O)CSc2ccccc2)c1,n,n,n,n,n,n
C=C(CO)C1Cc2c(ccc3c2OC2COc4cc(OC)c(OC)cc4C2C3=O)O1 (centres undefined),n,22.4µM,n,x,n,x
c1ccc(SCCOCCn2cncn2)cc1,n,28.2µM,n,u,n,n
O=[N+]([O-])c1ccc(/C=N/Nc2nc(N3CCCCC3)nc(N3CCCCC3)n2)cc1,x,u,n,x,x,u
CCOC(=O)C1=C(C)n2c(s/c(=C/c3cccc([N+](=O)[O-])c3)c2=O)=NC1c1ccc(O)c(OC)c1 (centres undefined),n,u,n,n,n,7.94µM
Oc1c(C(c2ccccc2)N2CCCCC2)sc2ncnn12 (centres undefined),n,n,n,n,n,n
O=C(CSc1nnc(-c2ccc(Cl)cc2)n1Cc1ccco1)c1cccs1,n,u,n,u,n,n
O=C(Nc1ccccc1)c1ccccc1N=Cc1cccc(O)c1,x,u,n,x,x,n
O=C(CSc1nnnn1-c1ccccc1)CSc1nnnn1-c1ccccc1,n,3.2µM,n,n,n,n
COc1ccc(/C=N/NC(C)(C)C)c(OC)c1,x,20µM,n,x,x,n
CC1CCc2nn(CC(=O)NC3CCCC3)cc2C1 (centres undefined),u,n,n,n,n,n
CCCN1CCN(C(=O)c2cn(CC(C)C)c(=O)c3cc(OC)c(OC)cc23)CC1,n,u,n,u,n,n
Cc1ccccc1NC(=S)NCc1ccccc1,28µM,n,n,u,x,n
COc1ccc(N=Cc2[nH]c3ccccc3c2O)cc1,x,13µM,n,x,x,n
COc1nc(N/N=C/c2ccc(-c3ccccc3[N+](=O)[O-])o2)nc(N2CCOCC2)n1,n,8.9µM,n,n,x,n
O=C(CNCCN1CCOCC1)Nc1ccccc1Sc1ccccc1,n,32µM,n,n,x,n
Cc1cc(Br)c(OCc2ccc(C(=O)N/N=C3\CC4CC=CC34)cc2)c(Br)c1 (centres undefined),13µM,8.9µM,n,n,x,n
CC1=C(C)C(=O)N(c2ccc(C(=O)O)cc2)C1=O,n,n,n,n,n,n
CCOc1ccc(CN(C)CC(=O)NCc2ccccc2)cc1,x,n,x,x,x,n
COc1ccc(N2CCN(c3nc4c(c(=O)n(C)c(=O)n4C)n3Cc3ccccc3)CC2)cc1,n,u,n,n,n,n
Cc1cc(-c2n[nH]c(=S)n2/N=C/c2cccc(O)c2)n[nH]1,x,n,x,x,x,n
SMILES,HPGD inh,ALDH1A1 inh,IMPase Li cell,PNC inhibitor,IMPase cell inh,NPSR antag
N#C/C(=N\Nc1ccccc1F)C(=N)N1CCCCC1,n,u,n,-85.0,n,n
CC(=O)Nc1cccc(N=NN2CCOCC2)c1,x,n,n,x,x,n
O=C(CCc1ccccc1)Nc1ccc2ccccc2n1,x,n,n,x,x,n
COCc1cc(=O)[nH]c(SCC(=O)Nc2ccccc2)n1,n,n,n,n,n,n
NC(=O)N1c2ccccc2C=Cc2ccccc21,n,n,n,u,n,n
CCc1cc2c(=O)c(-c3nc4ccccc4n3C)c(C)oc2c(CN2CCCCC2)c1O,x,x,x,x,x,n
CCOC(=O)CSc1nc(C(C)C)nc2ccccc12,n,n,n,n,u,n
COC(=O)c1[nH]c(C)c(/C(O)=C2\C(=O)C(=O)N(CCCN3CCOCC3)C2c2ccccn2)c1C (centres undefined),u,10µM,n,n,n,n
